# Assay outcomes from PubChem BioAssay.
# DT40 TDP1 CPT: DT40-hTDP1 cell growth loss with CPT; chicken DT40 Tdp1-/-;hTDP1 cells + 20 nM CPT, ATP luminescence, 48 h; Potency, µM (highest dose often 46.2 µM), inactives show at the top dose activity change, negative = growth inhibition, usual class: inhibitors; 420,000 tested, 12% active; further: potency means the concentration at half of the fitted maximal effect; on the % scale 0 is the no-effect control and ±100 the full control effect; nearly all actives have a fitted effect of over 55% in size
#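 Chicken DT40 Tdp1-/- cells complemented with human TDP1, 400 cells/well, exposed to compounds plus 20 nM camptothecin for at least 48 h at 37 C; viability read as ATP content by CellTiter-Glo luminescence.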
# IL1B secr inh: blocks inflammasome-driven IL-1 beta release. THP-1 LPS/ATP IL-1B secretion, AlphaLISA, 16 h; stronger effect = lower value. activity change, % at 57.5 µM. 360,000 tested, 4.7% active; in the data active means activity change below about -50%; inconclusive means mostly about -30% to -49%; further: on the % scale 0 is the no-effect control and ±100 the full control effect
#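 THP-1 cells pretreated 1 hr with compounds (up to 57.5 uM final), then stimulated with LPS (250 ng/mL final) plus ATP (1.25 mM final); secreted IL-1B measured by AlphaLISA after 16 hr, decreased signal indicating inhibition.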
# HepG2 viability: kills HepG2 cells in TGF-b inhibitor counter-screen; AID 588856; Potency, µM (top dose mostly 46.1 µM), without a hit: at the highest dose activity change, negative = cytotoxicity, most hits filed as cytotoxic; HepG2 CAGA-GFP viability, ATP luminescence, 18 h; 410,000 tested, 0.76% active; further: potency means the concentration at half of the fitted maximal effect
#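 CellTiter-Glo luminescence gave cytotoxicity after 18 hours at 37 degrees C. The cells were HepG2 CAGA-GFP in 1% FBS DMEM, stimulated with 500 pg/mL TGF-beta after compound addition. %Activity was normalised to no-cell wells (complete cell-killing) and DMSO (no toxicity), and curves were fitted and classified.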
# TGFb inhibitor: blocks TGF-b signaling; 410,000 tested, 1.2% active; Potency, µM (highest dose often 46.1 µM), for inactives: at the top dose activity, negative = inhibition, most hits filed as inhibitors; HepG2 CAGA-GFP TGF-b/SMAD3 reporter, GFP fluorescence, 18 h; TGF-beta stimulated, 500 pg/mL final; further: potency means the concentration at half of the fitted maximal effect; on the % scale 0 is the no-effect control and ±100 the full control effect; nearly all actives have a fitted effect of over 65% in size
#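 Inhibition of TGF-beta-driven CAGA-GFP reporter expression in HEPG2 cells is measured by cellular GFP fluorescence after 18 h stimulation with 500 pg/mL recombinant TGF-beta in 1% FBS medium at 37 degrees C.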
# DT40 TDP1 no CPT: qHTS for Inhibitors of human tyrosyl-DNA phosphodiesterase 1 (TDP1): qHTS in cells in absence of CPT. DT40 Tdp1-/- hTDP1 cells, no CPT, ATP luminescence, 48 h. Potency, µM (top dose mostly 46.2 µM), for inactives: at the top dose activity change, negative = growth inhibition, hits mostly inhibitors. 420,000 tested, 15% active. AID 686978, 2013; further: potency means the concentration at half of the fitted maximal effect; on the % scale 0 is the no-effect control and ±100 the full control effect; nearly all actives have a fitted effect of over 55% in size
#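 Readout: luminescence from CellTiter-Glo after 30 min in the dark at RT. Cells: DT40 Tdp1-/- with stable hTDP1, 400/well. Exposure: compounds alone, ≥48 hr, 37 °C.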
# TDP1 block: blocks human tyrosyl-DNA phosphodiesterase 1. Potency, µM (series often up to 130 µM), for inactives: at the highest dose activity change, negative = inhibition, most hits filed as inhibitors. AID 485290. Q9NUW8. 350,000 tested, 0.28% active. recombinant TDP1, AlphaScreen DNA substrate cleavage; further: potency means the concentration at half of the fitted maximal effect; on the % scale 0 is the no-effect control and ±100 the full control effect; nearly all actives have a fitted effect of over 40% in size
# Target sequence (Q9NUW8 whole entry, looked up): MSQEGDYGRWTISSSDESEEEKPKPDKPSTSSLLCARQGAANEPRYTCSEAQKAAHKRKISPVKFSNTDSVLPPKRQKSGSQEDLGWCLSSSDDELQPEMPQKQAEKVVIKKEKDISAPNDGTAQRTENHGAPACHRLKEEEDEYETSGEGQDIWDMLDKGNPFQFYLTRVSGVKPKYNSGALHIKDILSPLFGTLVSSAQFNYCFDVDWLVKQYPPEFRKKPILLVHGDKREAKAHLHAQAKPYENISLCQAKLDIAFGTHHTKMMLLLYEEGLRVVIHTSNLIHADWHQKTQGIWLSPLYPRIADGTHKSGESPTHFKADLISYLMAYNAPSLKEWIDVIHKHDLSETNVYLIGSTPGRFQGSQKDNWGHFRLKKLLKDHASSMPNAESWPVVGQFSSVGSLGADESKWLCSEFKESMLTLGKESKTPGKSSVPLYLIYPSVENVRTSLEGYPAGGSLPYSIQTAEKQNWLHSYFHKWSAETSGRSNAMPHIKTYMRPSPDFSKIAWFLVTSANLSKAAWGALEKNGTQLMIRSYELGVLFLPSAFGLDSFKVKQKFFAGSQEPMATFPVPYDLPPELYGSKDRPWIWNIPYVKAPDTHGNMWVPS
#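 Recombinant E. coli-expressed Tdp1 (1 nM) preincubated with compound 15 min at RT, then 5'-biotin/3'-phosphotyrosine-FITC DNA substrate (15 nM) added for 5 min. AlphaScreen beads (10 ug/ml) added, 10 min RT; tyrosine-FITC cleavage read as signal loss.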
# Active calls of the source: *; i = inactive; ? = inconclusive; nt = no result shown; [ ] = another dose, or the depositor's remark. Sampled rows, rich in hits. Any-hit rate of the full collection: about 19%. Unless noted, the call rests on the fitted dose curve; in most records, active means well fitted curve in the direction sought with a large enough effect; inconclusive means small, poorly fitted or top-dose-only effect, or another doubt; inactive means no such curve, though single readings can be large; an effect the other way counts as inactive or inconclusive.
SMILES,DT40 TDP1 CPT,IL1B secr inh,HepG2 viability,TGFb inhibitor,DT40 TDP1 no CPT,TDP1 block
O=C(C[C@@H]1C/C=C/CC[C@H](Cc2ccc(F)cc2)C(=O)OC[C@@H](Cc2ccccc2)NC1=O)N[C@H](CO)Cc1ccccc1,?,4.0,-104.4%,?,?,-0.3%
CCc1nc2nc(C)c(NS(=O)(=O)c3ccc(C(C)(C)C)cc3)c(=O)n2[nH]1,6.8%,nt,2.4%,3.8%,2.2%,2.5%
O=C(NC1CCN(Cc2ccccc2Cl)CC1)c1ccccc1,-23.9%,2.3,-9.6%,-12.6%,?,nt
COc1ccc(S(=O)(=O)N(C)C)cc1NC(=O)CSc1nnc(-c2cccnc2)o1,0.9%,5.7,-5.4%,7.8%,-11.1%,4.2%
COc1ccc2c(CC(=O)Nc3ccc(C)cc3)coc2c1,?,nt,-15.8%,-21.5%,-21.2%,2.5%
COc1ccc(CC2(CO)CCN(CC3=Cc4cc(Cl)ccc4OC3)CC2)cc1,13µM*,-86.5*,-97.2%,?,6.51µM*,0.0%
Fc1ccc(-c2csc(-c3nc(-c4ccc(Br)s4)cs3)n2)cc1,9.7%,nt,4.2%,-3.2%,-20.4%,-0.9%
O=C(CN1Cc2ccccc2C1=O)Nc1ccc2c(c1)OCCO2,14.8%,-7.6,1.6%,7.7%,3.7%,2.2%
CCOC(=O)C(C)Sc1nc(-c2ccccc2Cl)cc(-c2ccccc2)c1C#N (centres undefined),13µM*,nt,0.6%,3.8%,?,-3.2%
COc1ccccc1C(=O)c1cc2ccc(O)cc2oc1=O,-15.7%,12.7,-2.7%,-10.5%,3.2%,5.3%
Cc1cc(C(=O)CSc2nnnn2C)c(C)n1-c1cccc(F)c1,?,-12.2,-22.8%,-22.6%,9.2µM*,7.1%
Cc1ccc(NC(=S)NCc2ccccc2)c(C)c1,23.1µM*,-13.7,-32.7%,-13.0%,?,nt
COc1ccc(Cl)cc1NC(=O)C1CCCN(c2ncnc3c2nc2n3CCCCC2)C1 (centres undefined),8.2µM*,31.3,-10.2%,4.2%,8.2µM*,3.6%
Cc1ccc(Cn2ccc(=O)c(OCc3c(Cl)cccc3Cl)c2C)cc1,18.4µM*,-58.6*,-63.6%,?,14.6µM*,1.4%
CCOC(=O)C1CCCN(C(=O)c2nn(-c3ccc(C)cc3)c(=O)c3c2c2ccccc2n3C)C1 (centres undefined),?,nt,-0.2%,20.2%,?,-2.3%
Cc1ccc(-c2cc(C(=O)OCC(=O)Nc3ncc(C(F)(F)F)cc3Cl)c3ccccc3n2)cc1,14.6µM*,28.0,4.2%,12.4%,?,2.6%
O=C(CSc1c2c(nc3cc(Cl)ccc13)CCCC2)NCCN1CCOCC1,?,-91.5*,-10.6%,-7.9%,?,1.2%
CC1(C)Cc2cccc(OCC(=O)OCC(=O)NCc3ccccc3)c2O1,-8.7%,0.0,-12.8%,-28.6%,-15.2%,0.0%
Cc1ccc(C(=O)c2cc([N+](=O)[O-])ccc2N2CCOCC2)cc1C,1.46µM*,0.0,16.7%,?,0.731µM*,1.1%
CCOC(=O)C1=CCC(c2ccc(C)cc2)N(S(=O)(=O)c2ccc(C)cc2)C1 (centres undefined),23.1µM*,28.1,-4.4%,?,18.4µM*,nt
CCn1c(SCC(=O)N2CCN(c3ccccc3)CC2)nc2c([nH]c3ccccc32)c1=O,14.6µM*,i,-2.4%,4.8%,8.2µM*,0.0%
OC(CN1CCOCC1)Cn1c2ccccc2c2ccccc21 (centres undefined),5.4%,-6.5,-33.1%,4.2%,?,nt
Cc1ccc(-c2cn3cccnc3n2)cc1NC(=O)C(C)(C)Oc1ccc(Cl)cc1,?,nt,-52.0%,?,18.4µM*,5.5%
Cc1ccc(S(=O)(=O)N(C)C)cc1NC(=O)c1cc(-c2ccco2)nc2ccccc12,13µM*,14.2,6.4%,22.3%,18.4µM*,6.3%
Nn1c(COc2cccc(Br)c2)nnc1SCC(=O)NCC1CCCO1 (centres undefined),-11.6%,-16.8,2.2%,6.9%,19.1%,-0.3%
SMILES,DT40 TDP1 CPT,IL1B secr inh,HepG2 viability,TGFb inhibitor,DT40 TDP1 no CPT,TDP1 block
COC(=O)[C@@]1(C)[C@H]2C(=O)N(Cc3ccccc3)C(=O)[C@H]2[C@H]2CN=C(SCc3ccc(C)cc3)N21,?,5.8,8.7%,-16.8%,?,-0.7%[56.1 µM]
Cc1cc(C)c2oc(-c3cccc(NC(=O)c4ccco4)c3)nc2c1,?,nt,0.1%,-1.2%,-88.5%,1.3%[12.3 µM]
COc1cccc(CNC(=O)CN2C(=O)N(c3ccc(C)cc3C)S(=O)(=O)c3ccccc32)c1OC,?,nt,-4.0%,?,20.6µM*,4.4%
Cc1ccc(S(=O)(=O)N2CCC(C(=O)NCC(C)(C)N3CCOCC3)CC2)c(C)c1,-2.8%,-8.1,2.9%,1.5%,-6.9%,0.7%[56.1 µM]
Cc1ccccc1NC(=S)NCCC(c1ccccc1)c1ccccc1,?,-61.5*,-11.7%,?,?,7.8%
OCCN1CCN(C(=S)c2ccc(Cl)c(Cl)c2)CC1,18.4µM*,-11.5,-5.0%,0.0%,18.4µM*,5.6%
CC(C)(C)c1ccc(C(=O)CCCN2CCC(OC(c3ccccc3)c3ccccc3)CC2)cc1,11.9µM*,nt,nt,nt,5.96µM*,2.1%
CC1(OC(=O)C2CCCC2)C(=O)C=C2C=C(c3ccsc3)N(c3cccc(C#N)c3)C=C2C1=O (centres undefined),nt,nt,nt,nt,nt,10.5%[21 µM]
COC(=O)C1=C(C(=O)OC)[C@@H]2N(Cc3ccccc3)c3ccccc3[C@@]23C[C@@H](C(=O)OC)N(S(=O)(=O)c2cccs2)C3=N1,nt,nt,nt,nt,nt,11.4%[21 µM]
O=[N+]([O-])c1cc(C(F)(F)F)ccc1NCCNC(=S)Nc1ccc(Cl)cc1,29.1µM*,-88.3*,10µM*,5.01µM*,18.4µM*,5.9%
Cc1c(C(=O)C(=O)N2CC=C(c3ccccc3)CC2)c2ccccc2n1C,2.91µM*,33.0,4.7%,8.0%,2.59µM*,0.6%
Cc1ccc(-c2cc(C(=O)N3CC4(C)CC3CC(C)(C)C4)no2)cc1 (centres undefined),18.4µM*,17.2,2.2%,-1.3%,10.3µM*,nt
COc1cc(C(=O)Nc2ccc3ccccc3c2)cc(OC)c1OC,?,3.5,17.8%,-2.8%,0.651µM*,nt
